# Several values for one entry are separate records, joined by “and”; a condition that tells them apart may be missing. Equal values may be shown once. About 1,200 (0.92%) of roughly 130,000 compounds were called active. Where a call stands in place of a potency, no number is given. About 3% were inconclusive and are not listed. The full list was thinned out, with actives kept by preference. Values without a mark were called inactive. Calls follow the shape of the dose curve; as a rule, active = well fitted cell-killing curve with a large enough effect; inconclusive = small, poorly fitted or top-dose-only effect; inactive = no such curve, though single readings can be large or run the other way.
# Assay: qHTS Screen for Compounds that Selectively Target Cancer Cells with p53 Mutations: Cytotoxicity of p53ts Cells at the Permissive Temperature; also: nearly all actives have a fitted effect of over 55% in size
# Settings: H1299-p53A138V at 32C, ATP luminescence viability, 24 h; series mostly up to 46.1 µM
# Text: NIH Chemical Genomics Center [NCGC] NIH Molecular Libraries Screening Centers Network [MLSCN] MLSCN Grant: 1 X01 MH079844-01 Assay Submitter (PI): Dr. SUN, YI, University of Michigan NCGC Assay Overview: Synthetic Lethal Screen for Compounds to Kill Cancer Cells with p53 Mutation. Tumor suppressor gene p53 serves as a major cellular barrier against tumorigenesis. […] The goal of this screening is to identify small molecule probes that selectively kill cancer cells with mutations in p53. This screening was carried out using two lines of H1299 lung cancer cells. The H1299-p53 A138V line express a temperature sensitive p53 mutant (p53ts) in which the mutant p53 protein (A138V) is in the mutant confirmation when grown at 39C (the nonpermissive temperature) and in the wild type conformation when grown at 32C (the permissive temperature). A H1299-neo line (p53 null) grown at both 39C and 32C were used as counter-screens to filter out false positive associated with temperature shifting. The small molecular compounds that selectively target mutant p53-containing cancer cells were selected as candidate probes for further study. A cytotoxicity assay based on the measurement of ATP contents in cells was used in this screen. Concentration-responses of all the compounds in the library collection were determined in qHTS using the cell lines and temperature conditions as above.
# NCGC Assay Protocol Summary: Both the H1299-p53A138V and H1299-neo cell lines were provided by Dr.Yi Sun, a PI at the University Michigan. The cells were maintained and cultured at 37C. The resuspended frozen cells were used to plate the cells in the 1536-well assay plates at a density of 600 cells per well in 5 ul medium. The assay plates with the cells were incubated at 37C for 16 to 30 hours before the experiments. The library compounds in DMSO solution were added to the cells in assay plates and incubated 24 hours at 39C (for mutant p53 conformation) or 32C (for normal p53 conformation as control). An ATP_lite assay kit (PerkinElmer) was used to determine the cell viability. Tomaxifen (100uM) was used as the positive control for cell killing. Data were normalized to the controls for basal activity (DMSO only) and 100% killing (100uM tamoxifen). AC50 values were determined from concentration-response data modeled with the standard Hill equation. P53 assay protocol: 1. Reagent; 5 uL H1299-p53A138V or H1299-neo cell cells/well 2. Time; overnight; 37C incubation 3. Compounds; 23 nL; 5.9 nM to 46 uM 4. Controls; 23 nL; Tamoxifen 100 uM 5. Time; 24 hr; 37C incubation 6. Reagent; 3 uL; ATP_Lite reagent 7. Time; 20 min; Room Temperature 8. Detection; Luminescence; Viewlux plate reader Keywords: p53, synthetic lethal, cancer, cell viability, cytotoxicity, H1299 cell line, luminescence, MLSMR, MLSCN, NIH Roadmap, qHTS, NCGC
# Potency is read from the fitted curve at half-maximal effect.
Structure (SMILES),Potency,"activity change, negative = cytotoxicity"
COC(=O)c1ccccc1NC(=O)Cn1c(=O)cc(C)c2c(C)nn(-c3cccc(Cl)c3C)c21,inactive,
O=C(Nc1ccccc1Cl)N1CCC(CN2CCCCC2)CC1,inactive,
CC(C)n1c(-c2cccs2)nc2ccccc21,inactive,
COc1ccc(CNC(=O)CC2Oc3ccc(C)cc3NC2=O)cc1 (stereo unspecified),inactive,
COc1ccc(-c2nc(-c3ccccc3)no2)c(OC)c1,5.01 µM (active),
CCc1ccc(NC(=O)c2cc(S(=O)(=O)N3CCCC(C)C3)cn2C)cc1 (stereo unspecified),inactive,
Cc1c(C(=O)NCc2ccccc2Br)oc2ccc3c(c12)C(=O)CC(C)(C)O3,12.6 µM (active),
COc1ccc(-c2noc(CSc3nnc(-c4ccccc4)n3-c3ccc(F)cc3)n2)c(OC)c1,inactive,
NC(=O)c1ccccc1NC(=O)c1ccccc1F,inactive,
Cn1c(COc2ccccc2C(C)(C)C)nc2ccccc21,inactive,
CC(C)c1ccc(NC(=O)c2ccc3c(O)c(S(=O)(=O)c4ccccc4)c(=O)[nH]c3c2)cc1,12.6 µM (active),
COc1ccc(-c2nc3sc(CCNS(=O)(=O)c4ccc(F)c(C)c4)c(C)n3n2)cc1,inactive,
CC(C)(C)c1ccc(C(=O)NCC(c2ccc(Cl)cc2)N2CCOCC2)cc1 (stereo unspecified),inactive,
O=C(Nc1ncccn1)c1cccs1,inactive,
C=CC(=O)c1ccc2ccccc2c1,12.6 µM (active),
CCC(C(=O)Nc1cccc(-c2nc3cccnc3s2)c1C)c1ccccc1 (stereo unspecified),inactive,
COc1ccc(C(=O)Nc2onc3c2CCCC3)cc1,10 µM (active),
CCOc1cc(C(=O)Nc2ncccn2)cc(OCC)c1OCC,inactive,
COc1ccc(/C=C/NC(=O)Cc2ccc(OC)c(OC)c2)cc1,,-5.23% [at 9.22 µM] and 5.05% [at 9.22 µM]
c1coc(-c2nc3nc4ccccc4n3nc2-c2ccco2)c1,inactive,
COc1ccc(-c2cc(-c3nc(-c4cc(OC)c(OC)c(OC)c4)no3)[nH]n2)c(OC)c1,inactive,
CCn1c(=O)c2cc(C(=O)NCCc3ccc(Cl)cc3)sc2c2ccccc21,inactive,
O=C(NCc1ccc2c(c1)CCN2C(=O)c1ccccc1)Nc1cc(F)ccc1F,inactive,
Cc1nn(CC(=O)NCCc2ccccc2)c(=O)c2c1sc1ccccc12,inactive,
COc1ccc(-c2nnc(SCC(=O)Nc3ccc(C(C)C)cc3)nc2-c2ccc(OC)c(OC)c2)cc1OC,inactive,
O=C(CCc1nc(CN2CCN(S(=O)(=O)c3ccc(F)cc3)CC2)no1)N1CCCCC1,inactive,

Structure (SMILES),Potency,"activity change, negative = cytotoxicity"
CCc1ccc2oc(-c3ccc(NC(=O)c4cc5ccccc5o4)cc3)nc2c1,inactive,
O=C(NCc1ccc(F)cc1)c1ccc(Cn2c(SCc3ccc(F)cc3)nc3cccnc32)cc1,inactive,
NC(=O)CSc1oc(-c2cccs2)nc1S(=O)(=O)c1ccccc1,inactive,
CCN(CCCCOC(=O)c1ccc(OC)c(OC)c1)C(C)Cc1ccc(OC)cc1 (stereo unspecified),inactive,
CCOc1ccc(C(=O)/C=C/c2cn(CC(O)CN3CCCCCC3)c3ccccc23)cc1 (stereo unspecified),inactive,
CCc1ccc2oc(-c3ccc(C)c(NC(=O)/C=C/c4ccco4)c3)nc2c1,inactive,
COc1ccc(S(=O)(=O)NCC(c2ccc(N(C)C)cc2)N2CCc3ccccc32)cc1OC (stereo unspecified),inactive,
Cc1nn(CC(=O)N2CCN(c3cccc(C(F)(F)F)c3)CC2)c(=O)c2cc3sccc3n12,inactive,
OCCCN1c2ccccc2Nc2nnc(-c3ccccc3)cc21,12.6 µM (active),
COc1cccc(CNC(=O)CSc2c3c(nc4cc(Cl)ccc24)CCCC3)c1,inactive,
CCOC(=O)c1cccc(NS(=O)(=O)c2cc(-c3cnc(C)o3)ccc2OC)c1,inactive,
CCOC(=O)c1ccc(NC(=O)c2nc(SCc3ccc(F)cc3)ncc2Cl)cc1,inactive,
Cc1c(NC(=O)Cc2ccccc2)cccc1-c1nc2cccnc2s1,inactive,
CCOc1ccc(-c2nnc(-c3ccco3)o2)cc1,10 µM (active),
CSc1oc(-c2cccs2)nc1S(=O)(=O)c1ccc(Br)cc1,inactive,
Cc1ccccc1-n1c(C)cc(/C=C2\NC(=O)NC2=O)c1C,15.8 µM (active),
COc1cn(CC(=O)Nc2cccc(C)c2C)c(CN2CCCCC2)cc1=O,inactive,
O=C(CSc1nnc(CNC(=O)c2ccccc2)n1-c1ccc(F)cc1)Nc1ccccc1F,inactive,
Cc1ccc(NC(=O)c2cccc(N(C)C)c2)cc1NC(=O)c1ccc(O)cc1,12.6 µM (active),
COc1ccccc1N1CCN(C2C(=O)c3ccccc3N2C(C)=O)CC1 (stereo unspecified),inactive,
Cc1ccc(NC(=O)CSc2nc3c([nH]c4ccccc43)c(=O)n2-c2ccccc2)c(C)c1,inactive,
CCN1CCC(N(Cc2ccc(F)cc2)C(=O)Nc2cc(C)ccc2C)CC1,inactive,
Cc1ccccc1Nc1nn2c(=O)c3ccc(C(=O)NCCc4ccc(Cl)cc4)cc3nc2s1,15.8 µM (active),
Cc1sc2ncn(CC(=O)N3CCN(c4ccc(F)cc4)CC3)c(=O)c2c1S(=O)(=O)N1CCN(c2ncccn2)CC1,inactive,
O=C1N(Cc2ccccc2)c2ccc(Cl)cc2C1(O)c1c[nH]c2ccccc12 (stereo unspecified),inactive,

# Reference: PubChem BioAssay AID924 (National Center for Advancing Translational Sciences (NCATS), 2007)
